From PubChem BioAssay (NCI)
About 79,000 compounds went through this panel and 15% of them were active in at least one assay; those are over-represented in the sample as a whole. Calls of active or inactive are those of the source. Rule as the data show it: active = growth inhibition above about 70%; inactive = the rest.

What was measured:
[1] = NCI Yeast Anticancer Drug Screen. Data for the rad52 strain (AID 147);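 also: 0% = growth of vehicle-treated control cultures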; conditions: S. cerevisiae rad52 mutant growth inhibition, stronger effect = higher value
Procedure, shortened: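 Compounds are applied to a genetically defined yeast strain lacking normal DNA damage repair, and inhibition of growth is expressed relative to cultures given vehicle only.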

[2] = NCI Yeast Anticancer Drug Screen. Data for the wt1 strain (AID 149);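 also: 0% = growth of vehicle-treated wt1 cultures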; conditions: S. cerevisiae wt1 strain (SPY 50644) growth inhibition, stronger effect = higher value
Procedure, shortened: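 Compounds are added to wt1 yeast cultures. Growth is then measured. Inhibition is expressed relative to vehicle-treated controls.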

[3] = NCI Yeast Anticancer Drug Screen. Data for the rad50EPP+ strain (AID 151);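 also: 0% = growth of vehicle-treated control cultures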; conditions: S. cerevisiae rad50 mutant strain, stronger effect = higher value
Procedure, shortened: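 Compounds were applied to the rad50EPP+ yeast strain, which bears a defined DNA repair alteration, and growth inhibition was determined relative to vehicle-treated cultures.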

[4] = NCI Yeast Anticancer Drug Screen. Data for the mgt1 strain (AID 153); conditions: S. cerevisiae mgt1 mutant growth inhibition, stronger effect = higher value
Procedure, shortened: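 Strain: mgt1 yeast, one of a set carrying defined DNA damage repair or cell cycle control alterations. Compound-treated growth compared with vehicle.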

[5] = NCI Yeast Anticancer Drug Screen. Data for the rad50 strain (AID 155);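 also: 0% = growth of vehicle-only cultures of the same strain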; conditions: S. cerevisiae rad50 strain growth inhibition, stronger effect = higher value
Procedure, shortened: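 Inhibition values express reduced yeast growth in compound-treated cultures relative to vehicle-treated controls.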

[6] = NCI Yeast Anticancer Drug Screen. Data for the mec2-1 strain (AID 157); conditions: S. cerevisiae mec2-1 strain, stronger effect = higher value
Procedure, shortened: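 Strain: mec2-1 (DNA repair/cell cycle alteration). Compound exposure, then growth measured; inhibition expressed relative to vehicle.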

[7] = NCI Yeast Anticancer Drug Screen. Data for the rad14 strain (AID 159);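 also: 0% = growth of vehicle-treated control cultures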; conditions: S. cerevisiae rad14 strain growth inhibition, stronger effect = higher value
Procedure, shortened: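 A mutant yeast strain defective in DNA damage repair is treated with compound; inhibition of its growth is scored against untreated, vehicle-exposed cultures.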

[8] = NCI Yeast Anticancer Drug Screen. Data for the sgs1 mgt1 strain (AID 161);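 also: 0% = growth of cultures given vehicle only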; conditions: S. cerevisiae sgs1 mgt1 strain, stronger effect = higher value
Procedure, shortened: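 Genetically altered yeast, compound exposure, growth inhibition relative to vehicle.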

[9] = NCI Yeast Anticancer Drug Screen. Data for the CLN2oe strain (AID 163);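 also: 0% = growth of vehicle-only control cultures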; conditions: S. cerevisiae CLN2oe strain, stronger effect = higher value
Procedure, shortened: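 Growth of a genetically modified yeast strain is measured after compound exposure and compared with cultures given vehicle alone.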

[10] = NCI Yeast Anticancer Drug Screen. Data for the cln2 rad14 strain (AID 165);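 also: 0% = growth equal to vehicle treated cultures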; conditions: S. cerevisiae cln2 rad14 strain, stronger effect = higher value
Procedure, shortened: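 Compounds are applied to the cln2 rad14 yeast strain, and growth is then compared with that of vehicle-treated cultures to give inhibition.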

[11] = NCI Yeast Anticancer Drug Screen. Data for the bub3 strain (AID 167); conditions: S. cerevisiae bub3 mutant strain, stronger effect = higher value
Procedure, shortened: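 Steps: expose the mutant yeast strain to compound; grow alongside vehicle-treated cultures; measure growth; express inhibition against the vehicle cultures.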

[12] = NCI Yeast Anticancer Drug Screen. Data for the wt2 strain (AID 169);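 also: 0% = growth of vehicle-treated yeast cultures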; conditions: S. cerevisiae wt2 strain growth inhibition, stronger effect = higher value
Procedure, shortened: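 This strain belongs to a panel of yeast strains with defined genetic alterations in DNA damage repair or cell cycle control. Compounds are applied, and growth inhibition is measured against vehicle-treated cultures.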

[13] = NCI Yeast Anticancer Drug Screen. Data for the mlh1 strain (AID 171);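 also: 0% = growth of vehicle-treated control cultures of the same strain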; conditions: S. cerevisiae mlh1 strain growth inhibition, stronger effect = higher value
Procedure, shortened: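 Growth of the mutant yeast strain after compound exposure, expressed as inhibition relative to vehicle-only controls.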

[14] = NCI Yeast Anticancer Drug Screen. Data for the sgs1 strain (AID 173);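 also: 0% = growth of vehicle-only control cultures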; conditions: S. cerevisiae sgs1 mutant, stronger effect = higher value
Procedure, shortened: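 Growth of a yeast strain bearing a defined genetic alteration is measured after compound treatment. Inhibition is expressed relative to vehicle-only controls.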

[15] = NCI Yeast Anticancer Drug Screen. Data for the mlh1 rad18 strain (AID 175); conditions: S. cerevisiae mlh1 rad18 strain growth inhibition, stronger effect = higher value
Procedure, shortened: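 Read-out is yeast growth inhibition, calculated against vehicle-only controls. The compound was applied to a strain engineered with DNA damage repair alterations.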

[16] = NCI Yeast Anticancer Drug Screen. Data for the rad18 strain (AID 177); conditions: S. cerevisiae rad18 mutant growth inhibition, stronger effect = higher value
Procedure, shortened: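 Growth of the mutant yeast strain after compound exposure, normalised to vehicle-only cultures.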

[17] = at 5.0 µM (retest, dose inferred, filed as 0.5)
[18] = at 50.0 µM (retest, dose inferred, filed as 5.0)

Measured: growth inhibition

NC(N)=N/N=C\c1c2ccccc2cc2ccccc12
inactive: [1]; at 1.2 µM -73% | [1]; at 3.7 µM -78% | [1]; at 11.0 µM -50% | [1]; at 33.0 µM 27% | [2]; at 1.2 µM -38% | [2]; at 3.7 µM -29% | [2]; at 11.0 µM -29% | [2]; at 33.0 µM -27% | [3]; at 1.2 µM -28% | [3]; at 3.7 µM -20% | [3]; at 11.0 µM -7% | [3]; at 33.0 µM 6% | [3]; at 100.0 µM 23% | [4]; at 1.2 µM -38% | [4]; at 3.7 µM -54% | [4]; at 11.0 µM -34% | [4]; at 33.0 µM 3% | [5]; at 1.2 µM -16% | [5]; at 3.7 µM -17% | [5]; [17] 22% | [5]; at 11.0 µM -8% | [5]; at 33.0 µM 36% | [5]; [18] 66% | [5]; at 50.0 µM 17.1% | [6]; at 1.2 µM -58% | [6]; at 3.7 µM -37% | [6]; [17] 18% | [6]; at 11.0 µM -45% | [6]; at 33.0 µM -10% | [6]; [18] 42% | [6]; at 50.0 µM 36.9% | [7]; at 1.2 µM -50% | [7]; at 3.7 µM -41% | [7]; at 11.0 µM -45% | [7]; at 33.0 µM 9% | [8]; [17] 8% | [8]; [18] 47% | [8]; at 50.0 µM 33.6% | [9]; at 1.2 µM -29% | [9]; at 3.7 µM 6% | [9]; at 11.0 µM -4% | [9]; at 33.0 µM 18% | [10]; [17] -2% | [10]; [18] 25% | [10]; at 50.0 µM 1.85% | [11]; at 1.2 µM -43% | [11]; at 3.7 µM -55% | [11]; [17] 3% | [11]; at 11.0 µM -59% | [11]; at 33.0 µM -44% | [11]; [18] 14% | [11]; at 50.0 µM 21% | [12]; at 1.2 µM -47% | [12]; at 3.7 µM -64% | [12]; at 11.0 µM -59% | [12]; at 33.0 µM -35% | [13]; at 1.2 µM -61% | [13]; at 3.7 µM -45% | [13]; at 11.0 µM -44% | [13]; at 33.0 µM 11% | [14]; at 1.2 µM -25% | [14]; at 3.7 µM -31% | [14]; at 11.0 µM -44% | [14]; at 33.0 µM -1% | [15]; [17] 29% | [16]; at 1.2 µM -74% | [16]; at 3.7 µM -68% | [16]; at 11.0 µM -51% | [16]; at 33.0 µM -30%
active: [1]; at 100.0 µM 94% | [2]; at 100.0 µM 95% | [4]; at 100.0 µM 95% | [5]; at 100.0 µM 94% | [6]; at 100.0 µM 93% | [7]; at 100.0 µM 95% | [9]; at 100.0 µM 78% | [11]; at 100.0 µM 75% | [12]; at 100.0 µM 96% | [13]; at 100.0 µM 93% | [14]; at 100.0 µM 93% | [15]; [18] 81% | [15]; at 50.0 µM 72.7% | [16]; at 100.0 µM 95%

C[S+](C)C1(c2ccccc2)C(=O)c2ccccc2C1=O
active: [1]; at 100.0 µM 73% | [3]; at 100.0 µM 72% | [5]; [18] 76% | [5]; at 50.0 µM 77% | [5]; at 100.0 µM 72%
inactive: [1]; at 1.2 µM 8% | [1]; at 3.7 µM 11% | [1]; at 11.0 µM 20% | [1]; at 33.0 µM 35% | [2]; at 1.2 µM 1% | [2]; at 3.7 µM 2% | [2]; at 11.0 µM 1% | [2]; at 33.0 µM 3% | [2]; at 100.0 µM 12% | [3]; at 1.2 µM 1% | [3]; at 3.7 µM 3% | [3]; at 11.0 µM 9% | [3]; at 33.0 µM 36% | [4]; at 1.2 µM 2% | [4]; at 3.7 µM 1% | [4]; at 11.0 µM 4% | [4]; at 33.0 µM 3% | [4]; at 100.0 µM 36% | [5]; at 1.2 µM 1% | [5]; at 3.7 µM 7% | [5]; [17] 7% | [5]; at 11.0 µM 18% | [5]; at 33.0 µM 42% | [6]; at 1.2 µM 3% | [6]; at 3.7 µM 0% | [6]; [17] -9% | [6]; at 11.0 µM 0% | [6]; at 33.0 µM 11% | [6]; [18] 1% | [6]; at 50.0 µM -11.7% | [6]; at 100.0 µM 30% | [7]; at 1.2 µM 1% | [7]; at 3.7 µM 0% | [7]; at 11.0 µM 2% | [7]; at 33.0 µM 6% | [7]; at 100.0 µM 22% | [8]; [17] 6% | [8]; [18] 6% | [8]; at 50.0 µM 1.35% | [9]; at 1.2 µM 1% | [9]; at 3.7 µM 2% | [9]; at 11.0 µM 8% | [9]; at 33.0 µM 13% | [9]; at 100.0 µM 26% | [10]; [17] 6% | [10]; [18] 10% | [10]; at 50.0 µM 9.8% | [11]; at 1.2 µM 1% | [11]; at 3.7 µM 2% | [11]; [17] -7% | [11]; at 11.0 µM 2% | [11]; at 33.0 µM 8% | [11]; [18] 10% | [11]; at 50.0 µM 35.9% | [11]; at 100.0 µM 30% | [12]; at 1.2 µM 2% | [12]; at 3.7 µM -1% | [12]; at 11.0 µM 0% | [12]; at 33.0 µM 6% | [12]; at 100.0 µM 32% | [13]; at 1.2 µM 1% | [13]; at 3.7 µM -1% | [13]; at 11.0 µM 0% | [13]; at 33.0 µM 7% | [13]; at 100.0 µM 30% | [14]; at 1.2 µM -1% | [14]; at 3.7 µM -2% | [14]; at 11.0 µM -1% | [14]; at 33.0 µM 16% | [14]; at 100.0 µM 52% | [15]; [17] 10% | [15]; [18] 10% | [15]; at 50.0 µM 27.9% | [16]; at 1.2 µM 5% | [16]; at 3.7 µM 9% | [16]; at 11.0 µM 16% | [16]; at 33.0 µM 36% | [16]; at 100.0 µM 54%

CCCCCCCCCCNC(=O)OCC
active: [1]; at 100.0 µM 98% | [2]; at 100.0 µM 98% | [3]; at 100.0 µM 81% | [4]; at 100.0 µM 99% | [5]; at 50.0 µM 84.5% | [5]; at 100.0 µM 99%
inactive: [1]; at 1.2 µM 0% | [1]; at 3.7 µM 1% | [1]; at 11.0 µM 11% | [1]; at 33.0 µM 37% | [2]; at 1.2 µM -3% | [2]; at 3.7 µM -5% | [2]; at 11.0 µM -4% | [2]; at 33.0 µM 4% | [3]; at 1.2 µM 1% | [3]; at 3.7 µM 9% | [3]; at 11.0 µM 28% | [3]; at 33.0 µM 68% | [4]; at 1.2 µM -2% | [4]; at 3.7 µM -11% | [4]; at 11.0 µM 4% | [4]; at 33.0 µM 28% | [5]; at 1.2 µM 1% | [5]; at 3.7 µM 9% | [5]; [17] 1% | [5]; at 11.0 µM 24% | [5]; at 33.0 µM 40% | [5]; [18] 22% | [6]; at 1.2 µM -7% | [6]; at 3.7 µM -5%
